Results on 99 molecules are retold here after PubChem BioAssay AID1578 (Sanford-Burnham Center for Chemical Genomics, 2009).

In all, about 290,000 compounds went through this assay and about 3,000 (1%) were called active. Many of the other results were omitted from the sample, so actives are more common in it than they were. A number with no mark means an inactive call. Rule as the data show it: active = inhibition mostly above about 36% (no sharp cut-off); inactive = mostly below about 34%.

What is called inhibition is the relative decrease from the control value, in per cent.

The assay in a line: inhibition of NOD1-driven NF-kB reporter – cell-based, luminescence, uHTS, primary screen (AID 1578).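 Also: HEK-293T reporter cells stimulated with the NOD1 agonist gamma-tri-DAP.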 Particulars: NOD1-driven NF-kB luciferase reporter cells, at 4 µM, stronger effect = higher value.
With `Cc1ccc(CS(=O)(=O)CCC(=O)NCCN2CCCCC2C)cc1` (centres undefined), the inhibition is 96.5% (active).

For the molecule `O=C1CCC(=O)N1CC1CC2CCC1C2` (centres undefined), the inhibition is 0.2%. Turning to `CCC(CC)C(=O)N1c2ccc(F)cc2CCC1C` (centres undefined), the inhibition was 8%. In the case of `O=C1CC(c2ccccc2)=NN1c1nc(-c2ccccc2)cs1`, the inhibition was 65.7% (active). With `CCOC(=O)C1=C(C)N=C2c3ccccc3C(=O)C2C1c1ccc(Cl)cc1` (centres undefined) the figure was 16.6%. Regarding `O=C(O)CSCC(=O)N1N=C2/C(=C/c3ccccc3)CCCC2C1c1ccccc1` (centres undefined), the inhibition was -13.2%. With `COc1ccc(NC(=O)CSc2nc(N)c(NC(=O)c3cccs3)c(=O)[nH]2)cc1` the figure was -4.6%. With `N#CC1(c2ccccc2)CCCN1C(=O)c1ccco1` (centres undefined) the figure was 7.3%; with `CNC(=S)N/N=C/c1cc(Br)cc(Br)c1O`, 73.9% (active); with `Oc1ccc(/C=N/NC(=S)N2CCOCC2)cc1`, 4.2%. With `CCC1Oc2ccc(C)cc2N(CC(=O)N(Cc2cccnc2)Cc2ccc(C)o2)C1=O` (centres undefined) the figure was -12.7%; with `CCCC/C(O)=C1\C(=O)CCCC1=NCCc1c(C)[nH]c2ccc(OC)cc12`, -7.7%. Regarding `CCOC(=O)N1CCN(C(=O)CSCC(=O)Nc2nc(-c3ccccc3)cs2)CC1`, the inhibition is -14%. As for `CCNc1oc(/C=C/c2ccc(OCC)cc2)nc1C#N`, the inhibition was 64.9% (active). With `CC(=O)c1cccc(NC(=O)Nc2ccc(C(=O)N3CCOCC3)cc2)c1` the figure was 5.9%; with `COc1ccc(CCNc2oc(COc3ccc(F)cc3)nc2C#N)cc1`, -48.1%. For `CN(C)c1cccc(C(=O)NNC(=S)NC2CCCC2)c1`, the inhibition was -23.1%. With `Cc1ccc(CN2CCSc3ccc(C(=O)N4CCN(c5ncccn5)CC4)cc32)cc1` the figure was 34.2% (active).

Turning to `O=S(=O)(c1ccc(F)cc1)c1snnc1-c1ccccc1`, the inhibition is 24.9%. With `CCOC(=O)C1(Nc2nccs2)Sc2ccccc2NC1=O` (centres undefined) the figure was 24.1%; with `Nc1ncc2c(n1)-c1cc(Cl)ccc1SC2`, -6.1%; with `CC(=O)C1=C(O)C(=O)N(CCc2ccccc2)C1c1ccccc1[N+](=O)[O-]` (centres undefined), -12%. Take `C#CCOC(=O)c1cc(Cl)c(=O)n(Cc2ccc(Cl)cc2Cl)c1`: the inhibition is 12.3%. Then `Brc1c(CSc2nc3ccccc3o2)nc2ncccn12`, with -66.9%; and `COc1cccc(C(=O)NCCCNC(=O)c2cccc(OC)c2)c1`, with -4.9%. Then `C/C(=N\N=c1/sc2ccccc2n1C)c1ccccn1`, with -61.2%. Regarding `Cc1ccccc1NC(=O)c1c(-c2ccccc2)noc1C`, the inhibition is -7.9%. For `COc1ccc(/C=C2/Sc3ccc(C(=O)NCCCN4CCOCC4)cc3NC2=O)cc1OC`, the inhibition is 29.5%.

In the case of `Cc1ccc2ccc3ccc(C)nc3c2n1`, the inhibition was 44.3% (active). On to `O=C(NC(=S)Nc1cccc2[nH]ncc12)c1ccccc1`, for which the inhibition was 68.4% (active).

As to `COc1ccc2[nH]c(=O)c(CN(CC3CCCO3)C(=S)Nc3cccc(C)c3)cc2c1` (centres undefined), the inhibition is 46.6% (active).

For `CCOC(=O)C1(CCCc2ccccc2)CCN(C(=O)c2cnc(C)cn2)CC1`, the inhibition is 2.2%.

As to `Cc1c(CCC(=O)NCCC(=O)O)c(=O)oc2cc3occ(-c4ccccc4)c3cc12`, the inhibition is -7.4%. Take `Cc1ccc(NC(=O)CN(C)CC(=O)Nc2c(C)cccc2C)c(Br)c1`: the inhibition is -5.8%. Regarding `O=C1OCC/C1=C\c1ccc2c(c1)OCO2`, the inhibition is -0.1%.

On to `O=C(O)Cc1ccc(O)c(O)c1`, for which the inhibition is -0.7%. Then `COc1cccc(-c2nc(-c3ccccc3)no2)c1`, with -49.3%. Then `CC(=O)c1cccc(NC(=O)Cn2c(=O)oc3cc(S(=O)(=O)N4CCCC4)ccc32)c1`, with -4.9%; and `O=C(CSc1nc2ccccc2s1)NC1CCCC1`, with 9.6%; and `NNc1nc(-c2ccccc2)cc(-c2ccccc2O)n1`, with 3.5%.

For `CN(C)c1ccc(/C=C2\SC(=O)N(CCc3nnc(N)s3)C2=O)cc1`, the inhibition is 68% (active).

On to `Cc1ccc(/C=C2/SC(=Nc3ccc(F)cc3)NC2=O)s1`, for which the inhibition was -8.8%. Then `O=C(CN1C(=O)CC(c2ccccc2)Sc2ccccc21)NCC1CCCO1` (centres undefined), with -33.1%; and `Cn1ncc2c(O/N=C(\N)c3ccc(C(C)(C)C)cc3)ncnc21`, with 98.4% (active); and `O=C1/C(=C\c2cccc(O)c2O)SC(=S)N1Cc1ccccc1`, with -20.4%.

For `CC1(C)Cc2c(sc3[nH]c(=S)n(Cc4ccccc4)c(=O)c23)CO1`, the inhibition is -3.1%. Consider `COc1ccc(CNC(=O)CN(C(=O)CCC(=O)Nc2ccccn2)c2ccc3c(c2)OCO3)cc1`, for which the inhibition was -19.9%. `CCCn1c(NCc2ccco2)nc2ccccc21`: the inhibition is -16.4%.

With `CCC(=O)/C=C1/Sc2ccc(OC)cc2N1CC`, the inhibition is 22.6%. With `O=S(=O)(O)c1ccc(N=NNc2ccc(Br)cc2)cc1`, the inhibition was -12.1%. For the molecule `Cn1c(N)c(C(=O)Nc2c(Cl)cccc2Cl)sc1=S`, the inhibition is -11.3%. In the case of `Cc1cc(C)nc(N(C#N)Cc2ccccc2C)n1`, the inhibition was -6.3%. With `COc1ccc(C(=O)C/C(=C\C(=O)c2ccc(C)cc2)c2ccccc2)cc1` the figure was 71.2% (active); with `N#Cc1sc(NCc2ccccc2)nc1Cl`, -19.1%; with `CN(C)Cc1ccc(CNC(=O)COc2ccc3ccccc3c2)cc1`, -35.8%. Then `CC(C)C(NC(=O)c1ccc(F)cc1)C(=O)NCC1CCCO1` (centres undefined), with -6.2%; and `CNC(=O)COC(=O)[C@@H](Nc1ccc(S(=O)(=O)N2CCOCC2)cc1[N+](=O)[O-])C(C)C`, with -8.1%; and `Cc1ccc2[nH]c3c(c2c1)CCCC3NCCO` (centres undefined), with -12.6%. Then `O=C1CCCN1CCC(=O)N1CCCC(Nc2ccc(F)c(F)c2)C1` (centres undefined), with -39.2%; and `C=CCOc1c(CNc2ccc(C(=O)O)cc2)cccc1OC`, with -2.4%; and `N#C/C(=C(/O)c1cccc(F)c1)c1nc2ccccc2s1`, with 3.7%. Take `O=C(CCS(=O)(=O)c1cc2c(cc1Cl)NC(=O)CO2)NCc1ccccc1`: the inhibition is 95% (active). Regarding `O=C(O)c1ccc(-c2nc3scc(-c4ccccc4)c3c(=O)[nH]2)cc1`, the inhibition was -3.4%.

In the case of `O=c1c2c(nc3cc(-c4ccc(F)cc4)[nH]n13)CCC2`, the inhibition is 62.6% (active). With `O=C(NCCc1ccccc1)C(c1cccs1)N(C(=O)c1csnn1)C1CC1` (centres undefined) the figure was -15.8%; with `Cc1nn(C)cc1-c1n[nH]c(=S)n1-c1ccc(F)cc1`, -1.9%; with `O=C(CN1CCCCC1)Nc1nnc(-c2ccccc2)s1`, 2.9%. Consider `Cc1ccc(NC(=O)COC(=O)C(NS(=O)(=O)c2ccc(Cl)cc2)C(C)O)c(Br)c1` (centres undefined), for which the inhibition is -22.2%. With `CS(=O)(=O)N(CC(=O)NCC1CCCO1)c1cccc([N+](=O)[O-])c1` (centres undefined) the figure was -15%; with `O=S(=O)(c1ccccc1)c1ncc(C(F)(F)F)cc1O`, -25.1%. With `O=C(Nc1ccc(OCC(F)(F)C(F)F)cc1)c1ccncc1`, the inhibition is -18.2%. As for `c1ccc(C2[C@H]3CN(Cc4cccnc4)[C@H](c4ccccc4)C34CC2(c2ccccc2)C4)cc1` (some centres undefined), the inhibition was -5.1%. Regarding `Cc1cc(/C=C2\SC(=O)N(C)C2=O)c(C)n1-c1ccc(O)cc1`, the inhibition is 0.7%. With `O=S(=O)(c1ccc(F)cc1)N1CCn2c(nc3ccccc32)C1` the figure was -11.7%; with `CCOC(=O)N1CCN(C/C(C)=C/c2ccccc2)CC1`, -12%; with `Cc1cccc(N(Cc2ccccc2)C(=O)c2ccc(S(C)(=O)=O)cc2)c1`, 5.8%.

For `Cc1csc(SCCn2c(N3CCOCC3)nc3c2c(=O)[nH]c(=O)n3C)n1`, the inhibition was -13.7%. With `Cc1ccc(S(=O)(=O)NC(=NC(C)C)c2ccccc2)cc1` the figure was -28.2%. As to `COc1cc2c(c(O)c1OC)-c1c(cc(OC)c(OC)c1OC)C[C@@H](C)[C@@H](C)C2`, the inhibition was 1.8%.

Regarding `O=C1/C(=C\c2ccc3c(c2)OCO3)CCC/C1=C/c1ccc2c(c1)OCO2`, the inhibition is -48%. With `O=c1oc2ccccc2c(O)c1Cc1cc(Cl)c2cccnc2c1O` the figure was 62.6% (active).

Consider `O=[N+]([O-])c1cccc(OCC(O)CN2CCN(S(=O)(=O)c3cc(Cl)ccc3Cl)CC2)c1` (centres undefined), for which the inhibition is 15.6%. With `Cc1ccccc1CC(=O)N1CCCC(CCC(=O)N2CCN(c3ccccn3)CC2)C1` (centres undefined) the figure was -12.6%. With `O=C(NCc1cccnc1)/C(=C/c1ccc(-c2cccc(C(F)(F)F)c2)o1)NC(=O)c1ccccc1` the figure was 11.9%.

As to `Cc1oc2c(Cl)c(Cl)c(O)c(CN(C)C)c2c1C(=O)c1ccc(Cl)cc1`, the inhibition is 65.8% (active). For `O=C(NCc1cccnc1)/C(=C\c1ccc(-c2ccc(Br)cc2)o1)S(=O)(=O)c1ccccc1`, the inhibition was 106% (active). With `CN1C=CC=C/C1=C1\SC(=S)N(N)C1=O` the figure was -40.2%. Then `Cc1nnsc1S(=O)(=O)c1ccccc1`, with -10.8%; and `CCCCN1CN(Cc2ccccc2)CNC1=S`, with -16.8%; and `CCOc1cc(/C=C2/NC(=S)NC2=O)ccc1OCc1ccc([N+](=O)[O-])cc1`, with -30%. With `Nc1ccc(-c2ncc(-c3ccccc3)o2)cc1` the figure was 46.7% (active).

Turning to `COc1ccccc1N(CC(=O)Nc1ccccc1C)S(C)(=O)=O`, the inhibition is -26.9%. With `Cc1nsc(Nc2ccccc2)c1C#N` the figure was 16.5%. As to `COc1ccc(CNC(=O)C(c2cccs2)N(Cc2ccco2)C(=O)Cc2cccs2)cc1` (centres undefined), the inhibition is 23.3%. With `Cc1ccsc1/C=N/Nc1cccc(C(=O)O)c1`, the inhibition is 84% (active). On to `COc1ccc(C(=O)NNC(=O)C(=O)/C=C(\O)c2ccc(C)cc2)cc1`, for which the inhibition is 0.6%. Consider `CCOc1ccc(/C=N/NC(=O)C(=O)N2CCCCCC2)c2ccccc12`, for which the inhibition is 12%.

Regarding `CCCCCCC(=O)Nc1ccc(Cl)cn1`, the inhibition is -24.4%. As to `Cc1cc(NC(=O)CC(F)(F)F)n(-c2ccccc2)n1`, the inhibition was -13.5%.
